# Results published in the supplement of paper PMC11732987, “Enantioselective OTUD7B fragment discovery through chemoproteomics screening and high-throughput optimisation” (Communications Chemistry, 2025).
# Unmarked numbers belong to inactive results.
# Columns and labels:
# Assay in all cases: log2 ratio of Biotin-Ahx-Ub-VS probe labelling (fragment/DMSO); higher = less target engagement (more negative = stronger competition), active = hit call of the paper (q ≤ 0.05, log2 ratio ≤ -1)
# Details in all cases: compound concentration: 200 uM; treatment time: 3 h
# OTUD6B = molecular target: T1, OTUD6B (UniProt Q8N6M0)
# T1 sequence (whole entry): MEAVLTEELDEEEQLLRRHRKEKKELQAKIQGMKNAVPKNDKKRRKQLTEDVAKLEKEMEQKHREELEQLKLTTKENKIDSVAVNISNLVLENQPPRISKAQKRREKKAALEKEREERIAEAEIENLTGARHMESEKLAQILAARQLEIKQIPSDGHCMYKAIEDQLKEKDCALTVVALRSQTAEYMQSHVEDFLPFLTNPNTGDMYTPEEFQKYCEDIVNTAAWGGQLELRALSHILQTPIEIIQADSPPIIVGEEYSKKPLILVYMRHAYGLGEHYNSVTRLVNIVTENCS
# How it was run: (§1)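 The table lists average log2 ratios of fragment over vehicle, from an unpaired t-test on global-median-normalised Spectronaut label-free quantities. Proteins with ≥2 unique peptides were used. Samples were HEK293T lysate (495 µg) treated in triplicate with fragment at 200 µM or vehicle for 3 h, then with Biotin-Ahx-Ub-VS (0.5 µM final) for 1 h, with labelled DUBs NeutrAvidin-enriched and run by diaPASEF LC-MS/MS.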
# OTUD7B = molecular target: T2, OTUD7B (UniProt Q6GQQ9)
# T2 sequence (whole entry): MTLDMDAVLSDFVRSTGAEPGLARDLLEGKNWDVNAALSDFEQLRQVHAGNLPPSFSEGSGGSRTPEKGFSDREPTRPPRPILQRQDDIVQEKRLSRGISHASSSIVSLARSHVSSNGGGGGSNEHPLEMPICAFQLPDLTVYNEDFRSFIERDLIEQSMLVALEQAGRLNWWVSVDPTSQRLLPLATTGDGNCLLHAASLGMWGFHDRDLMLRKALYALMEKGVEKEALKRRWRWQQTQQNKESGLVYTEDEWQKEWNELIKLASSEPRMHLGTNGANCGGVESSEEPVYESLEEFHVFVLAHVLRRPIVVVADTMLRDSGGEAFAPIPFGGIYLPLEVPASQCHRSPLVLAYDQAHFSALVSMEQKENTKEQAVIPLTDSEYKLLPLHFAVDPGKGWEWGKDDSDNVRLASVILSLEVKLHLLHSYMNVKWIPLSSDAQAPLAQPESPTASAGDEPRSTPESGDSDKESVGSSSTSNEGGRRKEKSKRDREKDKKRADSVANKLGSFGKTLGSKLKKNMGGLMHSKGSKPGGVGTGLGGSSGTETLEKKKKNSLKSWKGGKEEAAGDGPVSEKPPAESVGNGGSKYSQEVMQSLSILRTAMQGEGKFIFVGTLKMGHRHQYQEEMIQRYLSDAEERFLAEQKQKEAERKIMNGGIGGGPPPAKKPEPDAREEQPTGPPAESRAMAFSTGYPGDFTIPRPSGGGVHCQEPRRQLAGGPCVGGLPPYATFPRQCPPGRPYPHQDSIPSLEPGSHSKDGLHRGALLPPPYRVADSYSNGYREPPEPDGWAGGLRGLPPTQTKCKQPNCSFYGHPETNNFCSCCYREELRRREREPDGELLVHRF
# How it was run: as §1
# PRPF8 = PRPF8 (UniProt Q6P2Q9)
# How it was run: as §1
# PSMD7 = molecular target: T3, PSMD7 (UniProt P51665)
# T3 sequence (whole entry): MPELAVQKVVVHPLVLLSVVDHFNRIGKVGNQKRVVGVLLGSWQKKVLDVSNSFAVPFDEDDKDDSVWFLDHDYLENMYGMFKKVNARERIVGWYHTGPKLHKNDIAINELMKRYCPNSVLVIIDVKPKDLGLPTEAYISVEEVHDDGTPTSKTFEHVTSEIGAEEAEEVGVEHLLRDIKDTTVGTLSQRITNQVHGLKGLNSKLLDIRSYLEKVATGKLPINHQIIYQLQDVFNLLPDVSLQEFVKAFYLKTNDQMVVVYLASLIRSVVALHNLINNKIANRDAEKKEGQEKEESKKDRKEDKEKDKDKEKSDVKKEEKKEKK
# How it was run: as §1
# UCHL1 = UCHL1 (UniProt P09936)
# How it was run: as §1
# UCHL3 = molecular target: T4, UCHL3 (UniProt P15374)
# T4 sequence (whole entry): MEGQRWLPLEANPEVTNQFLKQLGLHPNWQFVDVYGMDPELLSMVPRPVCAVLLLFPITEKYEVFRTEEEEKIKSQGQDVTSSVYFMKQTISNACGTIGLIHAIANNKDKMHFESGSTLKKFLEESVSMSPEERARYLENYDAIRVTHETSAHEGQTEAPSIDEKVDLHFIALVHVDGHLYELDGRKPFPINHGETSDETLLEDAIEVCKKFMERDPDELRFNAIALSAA
# How it was run: as §1
# UCHL5 = molecular target: T5, UCHL5 (UniProt Q9Y5K5)
# T5 sequence (whole entry): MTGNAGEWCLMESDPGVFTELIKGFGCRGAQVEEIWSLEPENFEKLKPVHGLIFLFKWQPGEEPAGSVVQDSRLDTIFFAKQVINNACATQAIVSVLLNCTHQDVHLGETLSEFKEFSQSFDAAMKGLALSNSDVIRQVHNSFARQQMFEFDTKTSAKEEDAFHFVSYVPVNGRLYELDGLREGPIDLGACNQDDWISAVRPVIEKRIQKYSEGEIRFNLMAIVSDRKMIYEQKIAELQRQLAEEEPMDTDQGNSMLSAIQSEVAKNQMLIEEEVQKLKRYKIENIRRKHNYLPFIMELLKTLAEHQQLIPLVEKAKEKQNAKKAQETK
# How it was run: as §1
# USP10 = USP10 (UniProt Q14694)
# How it was run: as §1
# USP15 = molecular target: T6, USP15 (UniProt Q9Y4E8)
# T6 sequence (whole entry): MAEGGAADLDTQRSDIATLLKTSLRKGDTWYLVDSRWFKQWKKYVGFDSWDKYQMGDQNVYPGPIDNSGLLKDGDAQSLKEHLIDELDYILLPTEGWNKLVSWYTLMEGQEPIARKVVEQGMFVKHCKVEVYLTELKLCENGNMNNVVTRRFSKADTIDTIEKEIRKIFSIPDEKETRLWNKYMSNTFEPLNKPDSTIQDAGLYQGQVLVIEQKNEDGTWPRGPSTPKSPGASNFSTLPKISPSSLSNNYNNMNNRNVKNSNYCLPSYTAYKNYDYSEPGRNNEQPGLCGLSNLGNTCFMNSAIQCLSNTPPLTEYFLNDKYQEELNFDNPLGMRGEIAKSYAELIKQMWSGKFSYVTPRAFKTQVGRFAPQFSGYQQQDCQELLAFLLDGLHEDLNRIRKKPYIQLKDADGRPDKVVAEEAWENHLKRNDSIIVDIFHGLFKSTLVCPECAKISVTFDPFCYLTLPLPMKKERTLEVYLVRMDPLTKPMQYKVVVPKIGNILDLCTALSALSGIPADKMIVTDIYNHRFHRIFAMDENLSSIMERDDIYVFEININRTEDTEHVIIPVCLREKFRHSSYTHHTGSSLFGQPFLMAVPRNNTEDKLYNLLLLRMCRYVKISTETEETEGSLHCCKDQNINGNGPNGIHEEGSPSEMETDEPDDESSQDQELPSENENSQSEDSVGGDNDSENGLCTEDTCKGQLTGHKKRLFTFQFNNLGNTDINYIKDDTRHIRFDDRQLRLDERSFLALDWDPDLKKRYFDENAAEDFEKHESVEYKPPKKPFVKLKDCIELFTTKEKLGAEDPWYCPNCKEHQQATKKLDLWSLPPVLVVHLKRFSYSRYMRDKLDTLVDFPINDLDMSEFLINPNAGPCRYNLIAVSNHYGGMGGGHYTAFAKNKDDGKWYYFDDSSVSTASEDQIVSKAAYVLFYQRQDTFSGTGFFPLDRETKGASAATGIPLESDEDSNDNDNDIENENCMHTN
# How it was run: as §1
# USP16 = USP16 (UniProt Q9Y5T5)
# How it was run: as §1
# USP10, sequence (Q14694 whole entry): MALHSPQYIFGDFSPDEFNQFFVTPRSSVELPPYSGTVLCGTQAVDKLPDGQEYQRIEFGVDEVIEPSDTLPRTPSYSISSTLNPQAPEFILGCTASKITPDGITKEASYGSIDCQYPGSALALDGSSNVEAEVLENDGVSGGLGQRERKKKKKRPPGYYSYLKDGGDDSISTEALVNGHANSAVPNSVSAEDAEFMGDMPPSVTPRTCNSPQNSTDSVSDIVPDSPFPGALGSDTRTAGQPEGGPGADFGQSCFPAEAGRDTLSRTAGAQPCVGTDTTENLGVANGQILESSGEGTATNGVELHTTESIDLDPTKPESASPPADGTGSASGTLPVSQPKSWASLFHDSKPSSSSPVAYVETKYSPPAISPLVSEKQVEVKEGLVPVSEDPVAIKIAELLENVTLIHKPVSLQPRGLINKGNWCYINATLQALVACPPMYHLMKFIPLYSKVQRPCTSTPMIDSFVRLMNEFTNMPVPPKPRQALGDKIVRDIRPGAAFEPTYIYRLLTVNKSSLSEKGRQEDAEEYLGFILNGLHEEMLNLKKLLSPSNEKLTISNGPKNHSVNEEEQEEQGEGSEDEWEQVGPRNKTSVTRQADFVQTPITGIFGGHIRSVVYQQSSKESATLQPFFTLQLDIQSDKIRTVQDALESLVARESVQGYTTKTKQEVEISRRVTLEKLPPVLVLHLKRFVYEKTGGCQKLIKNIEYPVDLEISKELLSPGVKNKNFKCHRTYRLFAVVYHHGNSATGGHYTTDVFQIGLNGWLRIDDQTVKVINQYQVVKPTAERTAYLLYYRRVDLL
# USP16, sequence (Q9Y5T5 whole entry, looked up): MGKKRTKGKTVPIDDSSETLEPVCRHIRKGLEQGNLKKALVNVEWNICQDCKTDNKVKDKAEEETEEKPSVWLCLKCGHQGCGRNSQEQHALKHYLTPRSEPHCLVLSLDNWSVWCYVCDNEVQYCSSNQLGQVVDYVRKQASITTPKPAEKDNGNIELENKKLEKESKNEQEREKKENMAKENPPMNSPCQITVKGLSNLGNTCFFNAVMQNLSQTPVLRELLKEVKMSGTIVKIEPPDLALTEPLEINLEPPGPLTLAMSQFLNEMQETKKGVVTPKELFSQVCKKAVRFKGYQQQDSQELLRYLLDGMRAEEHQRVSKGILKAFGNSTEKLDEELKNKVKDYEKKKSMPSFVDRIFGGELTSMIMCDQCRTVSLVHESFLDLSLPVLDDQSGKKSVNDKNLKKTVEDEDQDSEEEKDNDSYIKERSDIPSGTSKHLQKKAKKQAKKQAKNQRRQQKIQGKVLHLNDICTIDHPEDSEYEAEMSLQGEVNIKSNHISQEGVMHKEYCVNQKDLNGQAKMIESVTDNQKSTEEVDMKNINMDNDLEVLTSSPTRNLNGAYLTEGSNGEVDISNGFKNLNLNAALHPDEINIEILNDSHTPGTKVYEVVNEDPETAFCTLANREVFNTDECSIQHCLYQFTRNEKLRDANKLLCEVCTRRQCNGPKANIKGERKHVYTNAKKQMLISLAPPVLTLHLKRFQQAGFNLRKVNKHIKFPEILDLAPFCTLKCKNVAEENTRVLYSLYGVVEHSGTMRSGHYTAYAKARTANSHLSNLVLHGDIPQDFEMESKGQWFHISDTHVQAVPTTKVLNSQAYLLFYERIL
# UCHL1, sequence (P09936 whole entry, looked up): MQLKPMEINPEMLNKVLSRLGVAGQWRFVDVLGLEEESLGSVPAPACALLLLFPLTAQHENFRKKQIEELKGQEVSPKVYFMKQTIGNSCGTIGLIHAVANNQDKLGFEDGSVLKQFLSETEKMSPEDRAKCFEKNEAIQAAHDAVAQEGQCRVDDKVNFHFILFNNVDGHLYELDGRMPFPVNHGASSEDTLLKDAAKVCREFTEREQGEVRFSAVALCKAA
structure (smiles),measurement,setting,value
N#Cc1ccccc1N1CCN(C(=O)CCl)CC1,log2 ratio of Biotin-Ahx-Ub-VS probe labelling,OTUD6B,-0.533
same,log2 ratio of Biotin-Ahx-Ub-VS probe labelling,OTUD7B,-0.626
same,log2 ratio of Biotin-Ahx-Ub-VS probe labelling,PRPF8,-0.322
same,log2 ratio of Biotin-Ahx-Ub-VS probe labelling,PSMD7,-0.0914
same,log2 ratio of Biotin-Ahx-Ub-VS probe labelling,UCHL1,-2.04 (active)
same,log2 ratio of Biotin-Ahx-Ub-VS probe labelling,UCHL3,-0.341
same,log2 ratio of Biotin-Ahx-Ub-VS probe labelling,UCHL5,-0.894
same,log2 ratio of Biotin-Ahx-Ub-VS probe labelling,USP10,-0.051
same,log2 ratio of Biotin-Ahx-Ub-VS probe labelling,USP15,-0.781
same,log2 ratio of Biotin-Ahx-Ub-VS probe labelling,USP16,-0.37
